Reference: PubChem BioAssay (NCATS)
Several values for one entry are separate records, joined by “and”; a condition that tells them apart may be missing. Equal values may be shown once. Inconclusive results are not listed. Activity calls are given as the source filed them. Unless noted, calls come from the whole dose curve; as a rule, active = well fitted curve in the direction sought with a large enough effect; inconclusive = small, poorly fitted or top-dose-only effect, or another doubt; inactive = no such curve, though single readings can be large; an effect the other way counts as inactive or inconclusive.

Key:
C33A = assay: Primary qHTS to identify gynecologic anti-cancer compounds using libraries of approved drugs and bioactive compounds (AID 1345084); details: Gynecologic cancer cell panel viability, ATPlite luminescence, 48 h; series mostly up to 57.5 µM; note: nearly all actives have a fitted effect of over 55% in size; note: potency is the fitted concentration of half-maximal effect
In short: (§1)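 Five-point cytotoxicity, 48 h drug exposure at 37 C, 5% CO2, on cells seeded 16 h beforehand. ATP content read by ATPlite luminescence.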

CAOV3 = assay: as above; details: Gynecologic cancer cell panel viability, ATPlite luminescence, 48 h; series mostly up to 57.5 µM
In short: as §1

CASKI = assay: as above; details: Gynecologic cancer cell panel viability, ATPlite luminescence, 48 h; series mostly up to 57.5 µM
In short: as §1

Es-2 = assay: as above; details: Gynecologic cancer cell panel viability, ATPlite luminescence, 48 h; series mostly up to 57.5 µM
In short: as §1

HeLa = assay: as above; details: Gynecologic cancer cell panel viability, ATPlite luminescence, 48 h; series mostly up to 57.5 µM
In short: as §1

Hek293T = assay: as above; details: Gynecologic cancer cell panel viability, ATPlite luminescence, 48 h, control line for the selectivity index; series mostly up to 57.5 µM
In short: as §1

JEG-3 = assay: as above; details: Gynecologic cancer cell panel viability, ATPlite luminescence, 48 h; series mostly up to 57.5 µM
In short: as §1

OV90 = assay: as above; details: Gynecologic cancer cell panel viability, ATPlite luminescence, 48 h; series mostly up to 57.5 µM
In short: as §1

PA-1 = assay: as above; details: Gynecologic cancer cell panel viability, ATPlite luminescence, 48 h; series mostly up to 57.5 µM
In short: as §1

SKOV3 = assay: as above; details: Gynecologic cancer cell panel viability, ATPlite luminescence, 48 h; series mostly up to 57.5 µM
In short: as §1

Tov-21-G = assay: as above; details: Gynecologic cancer cell panel viability, ATPlite luminescence, 48 h; series mostly up to 57.5 µM
In short: as §1

Tov112D = assay: as above; details: Gynecologic cancer cell panel viability, ATPlite luminescence, 48 h; series mostly up to 57.5 µM
In short: as §1

[1] = Drug repurposing screens with cells derived from glioblastoma tumor samples (AID 1345199); details: GBM patient neurospheres viability, ATP luminescence, 48 h; note: % is set by controls: 0 for no effect and ±100 for the full control effect; nearly all actives have a fitted effect of over 40% in size
In short: (§2)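 Four patient lines of CD133+ GBM neurospheres were screened at several concentrations; hits were retested in those lines plus three slower-growing GBM lines, using 48-hour treatment and ATP-based viability.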

astro = assay: as above; details: viability, ATP luminescence, 48 h; series mostly up to 45.9 µM
In short: as §2

[2] = target: Nuclear receptor subfamily 1 group I member 2 (Rattus norvegicus) (UniProt Q9R1A7); assay: qHTS assay for small molecule activators of the rat pregnane X receptor (rPXR) signaling pathway (AID 651751; call rule not given here; note: 0% is about no effect); details: rPXR reporter cells, luciferase (One-Glo), 24 h
[3] = qHTS assay to identify inhibitors of the type 1 interferon - major histocompatibility complex class I in skeletal muscle: Counter screen cell viability and HiBit confirmation (AID 1347412); details: iHSKM muscle cells + IFN-b, HiBiT or CellTiter-Glo, 24 h; note: nearly all actives have a fitted effect of over 60% in size; note: potency is the fitted concentration of half-maximal effect; for activity change, negative = inhibition: % is set by controls: 0 for no effect and ±100 for the full control effect
In short: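 HLA-B*08:01–HiBiT knock-in immortalized human myoblasts (C25cl48) stimulated with 4.0 ng/ml human IFN-beta and dosed with compound in a 12-point 1:3 titration (top final 46 uM). After 24 hrs at 37 C, HiBiT lytic luminescence or CellTiter Glo ATP read out.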

[4] = qHTS assay for small molecule activators of the human pregnane X receptor (PXR) signaling pathway (AID 720659; call rule not given here; note: 0% is about no effect)
[5] = at 45.9 µM (top of the series), tumour line B
[6] = at 45.9 µM (top of the series), tumour line D
[7] = at 46 µM (top of the series), tumour line A
[8] = at 46.1 µM (top of the series), tumour line C

Chain of Nuclear receptor subfamily 1 group I member 2 (Rattus norvegicus) (Q9R1A7 whole entry, looked up): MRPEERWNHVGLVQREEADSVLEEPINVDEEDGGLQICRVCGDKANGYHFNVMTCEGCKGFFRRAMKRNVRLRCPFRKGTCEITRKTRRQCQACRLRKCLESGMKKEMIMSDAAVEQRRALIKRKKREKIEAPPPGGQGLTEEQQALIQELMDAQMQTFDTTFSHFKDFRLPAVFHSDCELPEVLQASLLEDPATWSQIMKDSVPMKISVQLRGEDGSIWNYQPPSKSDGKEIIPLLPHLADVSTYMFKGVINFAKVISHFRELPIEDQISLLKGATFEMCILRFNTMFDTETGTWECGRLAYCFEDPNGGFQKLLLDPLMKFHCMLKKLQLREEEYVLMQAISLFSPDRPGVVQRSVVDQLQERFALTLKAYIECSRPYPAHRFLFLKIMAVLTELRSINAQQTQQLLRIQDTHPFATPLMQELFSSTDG

C[C@@H](O)[C@H]1C(=O)N2C(C(=O)O)=C(S[C@@H]3CN[C@H](C(=O)N(C)C)C3)[C@H](C)[C@H]12
inactive: Potency (C33A) | Potency (CAOV3) | Potency (CASKI) | Potency (Es-2) | Potency (HeLa) | Potency (Hek293T) | Potency (JEG-3) | Potency (OV90) | Potency (PA-1) | Potency (SKOV3) | Potency (Tov-21-G) | Potency (Tov112D) | activity, negative = cell killing [1, 5] -4.52% | activity, negative = cell killing [1, 6] 4.08% | activity, negative = cell killing [1, 7] -23.7% | activity, negative = cell killing [1, 8] -22.4% | Potency (astro)

NC(=O)c1cccc2[nH]c(-c3ccc([C@H]4CCCN4)cc3F)nc12
active: Potency (C33A) 17.8 µM | Potency (CAOV3) 28.2 µM | Potency (CASKI) 12.6 µM | Potency (Es-2) 31.6 µM | Potency (Hek293T) 17.8 µM | Potency (JEG-3) 14.1 µM | Potency (OV90) 14.1 µM | Potency (PA-1) 12.6 µM | Potency (Tov-21-G) 14.1 µM | Potency (Tov112D) 12.6 µM

CC(C)[C@H](CO)Nc1nc(Nc2ccc(C(=O)O)c(Cl)c2)c2ncn(C(C)C)c2n1
inactive: Potency (C33A) | Potency (CAOV3) | Potency (CASKI) | Potency (Es-2) | Potency (HeLa) | Potency (Hek293T) | Potency (JEG-3) | Potency (OV90) | Potency (PA-1) | Potency (SKOV3) | Potency (Tov-21-G) | Potency (Tov112D)

CCOC(=O)C1=C(N)Oc2ccc(Br)cc2C1C(C#N)C(=O)OCC (centres undefined)
inactive: Potency (C33A) | Potency (CAOV3) | Potency (CASKI) | Potency (Es-2) | Potency (HeLa) | Potency (Hek293T) | Potency (JEG-3) | Potency (OV90) | Potency (PA-1) | Potency (SKOV3) | Potency (Tov-21-G) | Potency (Tov112D)

COc1ccccc1N1CCN(CCCNc2cc(=O)n(C)c(=O)n2C)CC1
inactive: Potency (C33A) | Potency (CAOV3) | Potency (CASKI) | Potency (Es-2) | Potency (HeLa) | Potency (Hek293T) | Potency (JEG-3) | Potency (OV90) | Potency (PA-1) | Potency (SKOV3) | Potency (Tov-21-G) | Potency (Tov112D) | activity, negative = cell killing [1, 5] -12.1% and -4.13% | activity, negative = cell killing [1, 6] 1.29% and -19.7% | activity, negative = cell killing [1, 7] -30.8% | activity, negative = cell killing [1, 8] -17.7% and -6.4% | Potency (astro)

Cn1c(N2CCCCS2(=O)=O)nc(C(=O)NCc2ccc(F)cc2)c(O)c1=O
inactive: Potency (C33A) | Potency (CAOV3) | Potency (CASKI) | Potency (Es-2) | Potency (HeLa) | Potency (Hek293T) | Potency (JEG-3) | Potency (OV90) | Potency (PA-1) | Potency (SKOV3) | Potency (Tov-21-G) | Potency (Tov112D)

COc1ccc(C2CC(c3ccccc3)=NN2c2ccc(S(N)(=O)=O)cc2)cc1 (centres undefined)
inactive: Potency (C33A) | Potency (CAOV3) | Potency (CASKI) | Potency (Es-2) | Potency (HeLa) | Potency (Hek293T) | Potency (JEG-3) | Potency (OV90) | Potency (PA-1) | Potency (SKOV3) | Potency (Tov-21-G) | Potency (Tov112D)

COC[C@@H](c1ccc(C(F)(F)F)cc1)N1CCN(C2(C)CCN(C(=O)c3c(C)ncnc3C)CC2)C[C@H]1C
inactive: Potency (C33A) | Potency (CAOV3) | Potency (CASKI) | Potency (Es-2) | Potency (HeLa) | Potency (Hek293T) | Potency (JEG-3) | Potency (OV90) | Potency (PA-1) | Potency (Tov-21-G) | Potency (Tov112D)

O=C1NC(=O)C(c2ccccc2)(c2ccccc2)N1
inactive: Potency (C33A) | Potency (CAOV3) | Potency (CASKI) | Potency (Es-2) | Potency (HeLa) | Potency (Hek293T) | Potency (JEG-3) | Potency (OV90) | Potency (PA-1) | Potency (SKOV3) | Potency (Tov-21-G) | Potency (Tov112D) | activity, negative = cell killing [1, 5] -5.12% | activity, negative = cell killing [1, 6] -12.9% | activity, negative = cell killing [1, 7] -29.6% | activity, negative = cell killing [1, 8] 10.5% | Potency (astro) | max response [2] -3.01% and 3.12% and 2.23%

CC(=O)Nc1ccc([C@H](C)C(=O)Nc2ncc(C(C)C)s2)cc1
active: Potency (C33A) 20 µM | Potency (Es-2) 14.1 µM | Potency (Hek293T) 15.8 µM | Potency (PA-1) 22.4 µM | Potency ([3]; HiBiT) 2.49 µM
inactive: Potency (CAOV3) | Potency (JEG-3) | Potency (SKOV3) | activity change, negative = inhibition ([3]; Viability, at 45.9 µM (top of the series)) -0.582%

CN(C)Cc1ccc(-c2nc3cccc4c3n2CCNC4=O)cc1
inactive: Potency (C33A) | Potency (CAOV3) | Potency (CASKI) | Potency (HeLa) | Potency (JEG-3) | Potency (OV90) | Potency (SKOV3) | Potency (Tov112D)

COC(=O)[C@@H]1[C@H]2C[C@H]3c4[nH]c5ccccc5c4CCN3C[C@@H]2CC[C@@H]1O
inactive: Potency (C33A) | Potency (CAOV3) | Potency (CASKI) | Potency (Es-2) | Potency (HeLa) | Potency (Hek293T) | Potency (JEG-3) | Potency (OV90) | Potency (PA-1) | Potency (SKOV3) | Potency (Tov-21-G) | Potency (Tov112D) | activity, negative = cell killing [1, 5] 3.23% | activity, negative = cell killing [1, 6] 3.82% | activity, negative = cell killing [1, 8] -7.31% | Potency (astro)

O=c1[nH]cnc2c1ncn2[C@H]1CC[C@@H](CO)O1
inactive: Potency (C33A) | Potency (CAOV3) | Potency (CASKI) | Potency (Es-2) | Potency (HeLa) | Potency (Hek293T) | Potency (JEG-3) | Potency (OV90) | Potency (PA-1) | Potency (SKOV3) | Potency (Tov-21-G) | Potency (Tov112D) | activity, negative = cell killing [1, 5] -2.39% | activity, negative = cell killing [1, 6] 8.81% | activity, negative = cell killing [1, 7] -25.7% | activity, negative = cell killing [1, 8] -15.1% | Potency (astro) | max response [2] -1.01% and 3.56% | outcome [4]

COc1ccc2cc(-c3nc(-c4ccc(S(C)=O)cc4)[nH]c3-c3ccncc3)ccc2c1 (centres undefined)
inactive: Potency (C33A) | Potency (CAOV3) | Potency (CASKI) | Potency (Es-2) | Potency (HeLa) | Potency (Hek293T) | Potency (JEG-3) | Potency (OV90) | Potency (PA-1) | Potency (Tov-21-G) | Potency (Tov112D)

COCCOC(=O)C1=C(C)NC2=C(C(=O)CC(c3ccccc3OC)C2)C1c1cccc(O)c1 (centres undefined)
inactive: Potency (C33A) | Potency (CAOV3) | Potency (CASKI) | Potency (Es-2) | Potency (Hek293T) | Potency (JEG-3) | Potency (OV90) | Potency (PA-1) | Potency (Tov-21-G) | Potency (Tov112D)
